Data on 174 sequences can be found in article PMC6212790, “How bacterial xenogeneic silencer rok distinguishes foreign from self DNA in its resident genome”.

In all, about 33,000 sequences were measured (“e-score”: median about -0.037, highest 2% from about 0.34 on). For the sample, the highest values were picked, then their nearest neighbours and some sequences at random.

This assay has as its target T1, GST-Rok (full length) (Bacillus subtilis subsp. subtilis str. …, UniProt O34857 1-191).
T1 sequence: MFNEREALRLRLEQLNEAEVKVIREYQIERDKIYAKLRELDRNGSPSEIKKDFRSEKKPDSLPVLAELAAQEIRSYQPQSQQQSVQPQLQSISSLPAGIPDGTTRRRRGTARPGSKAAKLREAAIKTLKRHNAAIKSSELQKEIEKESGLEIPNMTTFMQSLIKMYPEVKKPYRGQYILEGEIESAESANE
In words: protein binding microarray; Rok is a gene silencer of Bacillus subtilis; high values mean tight binding. To be noted: protein: recombinant; tags: GST (pTH5325, pDEST15-Magic modified); dsDNA, one strand shown. The method, boiled down:
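Each has a 25-mer constant primer and a 35-mer variable part from a de Bruijn sequence of order 10, covering every non-palindromic 8-mer at least 32 times (palindromic 16). Preference for each 8-mer is given as a rank-based, unitless enrichment score (E-score). Its range runs from 0.5 (most favored) to −0.5 (most disfavored).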
Turning to TCCGGTAA, the binding signal was 0.0305 E-score.
Regarding ACGAGTAG, the binding signal came to -0.0634 E-score.
In the case of AATAAATA, the binding signal worked out at 0.345 E-score.
In the case of ATACTAGC, the binding signal was 0.321 E-score.
AACCTCAT: the binding signal worked out at -0.155 E-score.
As to CAATTTAA, the binding signal came out at 0.152 E-score.
For the sequence ACGATTCA, the binding signal came out at -0.00504 E-score.
The figure for TATCAATA is 0.343 E-score.
For the sequence ATATTTGC, the binding signal turned out to be 0.285 E-score.
For the sequence GCTATCAC, the binding signal was 0.244 E-score.
The figure for AAGGACGA is -0.157 E-score.
For CGATATAG, the binding signal is 0.191 E-score.
For GATTCACA, the binding signal is 0.0605 E-score.
Consider CTTACGTA, for which the binding signal is 0.179 E-score.
Turning to CGTAGCTA, the binding signal was 0.365 E-score.
On to AACTTCTA, for which the binding signal is 0.296 E-score.
With ATTATACG, the binding signal was 0.381 E-score.
Take CTACTACA: the binding signal worked out at 0.339 E-score.
For AGTTCTAT, the binding signal came out at 0.213 E-score.
On to TAATACTA, for which the binding signal turned out to be 0.419 E-score.
As for AAGTTTGA, the binding signal was -0.0342 E-score.
CTATAATA: the binding signal was found to be 0.355 E-score.
Regarding AGACTACC, the binding signal stood at 0.249 E-score.
In the case of GCCTGTAC, the binding signal was -0.0711 E-score.
With TAGAACTA, the binding signal turned out to be 0.406 E-score.
ACTACTCG: the binding signal is 0.187 E-score.
Turning to ATTTATTA, the binding signal was found to be 0.312 E-score.
The value for ACATGTTG was -0.0393 E-score.
As to TAGCGTAA, the binding signal worked out at 0.144 E-score.
The figure for GGGTAATA is 0.234 E-score.
With AGTATAGA, the binding signal came out at 0.159 E-score.
As to GCAGTAGC, the binding signal is -0.0296 E-score.
As to AATTACTA, the binding signal was 0.434 E-score.
Turning to AATATTGT, the binding signal is 0.34 E-score.
The value for AAGTAGAC was 0.00429 E-score.
Turning to GTTACATA, the binding signal came to 0.212 E-score.
The value for ATACTTTA was 0.239 E-score; that for CAGTTTTC was 0.0134 E-score.
For the sequence CACATATA, the binding signal is 0.261 E-score.
Regarding GTAGTTCA, the binding signal came to 0.217 E-score.
With GATATCAA, the binding signal was found to be 0.208 E-score.
On to ACTAAATA, for which the binding signal amounted to 0.3 E-score.
The figure for GCAATCTA is 0.361 E-score; for CCTGAGCA it is -0.194 E-score; for CTAATATA it is 0.349 E-score.
The value for GCTATCAA was 0.164 E-score; that for GAGTACGA was 0.0148 E-score.
Consider CTAGCGTC, for which the binding signal was -0.0555 E-score.
In the case of AATATTCT, the binding signal was found to be 0.338 E-score.
With ACCTAGAC, the binding signal came to 0.0548 E-score.
The value for TATATGGA was 0.343 E-score; that for CACTATAA was 0.303 E-score; that for GTATTAAA was 0.109 E-score.
Consider GACTGATA, for which the binding signal amounted to 0.238 E-score.
Turning to CCACCTAA, the binding signal was -0.104 E-score.
In the case of ATAGATTG, the binding signal was found to be 0.316 E-score.
Consider CCAGATAG, for which the binding signal was 0.188 E-score.
In the case of ACTATCTA, the binding signal was determined as 0.397 E-score.
Turning to AATGTTGT, the binding signal amounted to 0.154 E-score.
For ACATACTA, the binding signal was determined as 0.361 E-score.
The figure for AATTTACG is 0.292 E-score; for GCTAGACA it is 0.0674 E-score.
The value for ACTTAACC was 0.121 E-score.
The value for ACTGATAT was 0.242 E-score; that for CAATATTC was 0.21 E-score; that for AAGTGGAG was -0.191 E-score.
As to AAGATTCC, the binding signal is -0.109 E-score.
On to AACCATAA, for which the binding signal is 0.0915 E-score.
The value for CATTTCGG was 0.0631 E-score.
Turning to ATTTTGTA, the binding signal amounted to 0.232 E-score.
Consider AGAGCTTA, for which the binding signal was -0.044 E-score.
GATATATA: the binding signal amounted to 0.365 E-score.
In the case of GCTGGAGA, the binding signal worked out at -0.105 E-score.
With AATAGTTA, the binding signal was found to be 0.372 E-score.
As for ACTATTGA, the binding signal is 0.288 E-score.
The figure for ACACTACT is 0.236 E-score; for AAGTAATA it is 0.275 E-score.
As for GATATTTA, the binding signal is 0.351 E-score.
As for CAATTATG, the binding signal came out at 0.175 E-score.
Regarding AGCTAGAA, the binding signal came out at 0.329 E-score.
The figure for CATCGACA is 0.0503 E-score.
With CAATAACG, the binding signal was 0.0291 E-score.
In the case of GTAGACAA, the binding signal is -0.0127 E-score.
The figure for CGGGTACA is 0.154 E-score.
As for AGATATTG, the binding signal amounted to 0.196 E-score.
In the case of GAGCTGCA, the binding signal is -0.0813 E-score.
As for ATCGATAG, the binding signal came out at 0.361 E-score.
In the case of AATTGTAC, the binding signal came out at 0.341 E-score.
Regarding ATATCGAT, the binding signal worked out at 0.316 E-score.
As for TAGTAACA, the binding signal was 0.366 E-score.
Regarding GCCCGTAA, the binding signal worked out at -0.148 E-score.
Turning to GTACATAC, the binding signal was 0.28 E-score.
As to ATCTACGG, the binding signal was 0.158 E-score.
Consider ATTAATGG, for which the binding signal is 0.0209 E-score.
The value for GGACTCTA was -0.165 E-score; that for AGATACCG was 0.12 E-score; that for ACTTGTAC was 0.345 E-score.
As for GTCGCTTA, the binding signal was -0.0639 E-score.
Consider ATAATTTA, for which the binding signal was 0.397 E-score.
The figure for CCTCTTAC is -0.169 E-score; for AGAATAAG it is 0.105 E-score.
CTAATTAA: the binding signal is 0.233 E-score.
The value for GGTCGTAA was 0.0357 E-score.
The figure for AATATTTA is 0.325 E-score; for CGTACTAC it is 0.339 E-score; for AGCTGCTC it is -0.187 E-score.
For the sequence AAAAATAC, the binding signal was determined as 0.32 E-score.
For the sequence CAGCTGTA, the binding signal worked out at 0.0605 E-score.
The figure for AGTATACA is 0.271 E-score.
The figure for CTCTATTC is 0.00987 E-score; for CGATATAA it is 0.357 E-score; for GCCATCTA it is 0.0099 E-score.
Take CCTATAAA: the binding signal stood at 0.298 E-score.
AACTAAAT: the binding signal came to 0.362 E-score.
Turning to ACCGAGCA, the binding signal was -0.0882 E-score.
In the case of CGCTATTA, the binding signal was 0.211 E-score.
With CTTATTTA, the binding signal is 0.148 E-score.
For CTAAGCAG, the binding signal came to -0.152 E-score.
AGGTTACG: the binding signal came out at -0.0671 E-score.
ACCTAATA: the binding signal was 0.176 E-score.
Turning to ATCTAGTA, the binding signal was found to be 0.408 E-score.
The value for AGTAGCCA was -0.0245 E-score; that for ACGCGAAA was -0.0244 E-score; that for CGCCAGTA was -0.111 E-score.
As for GGTATAAC, the binding signal stood at 0.313 E-score.
For AAACAGGG, the binding signal is -0.0541 E-score.
The figure for CTATAAGA is 0.244 E-score; for AGGCTGTA it is 0.00795 E-score; for GTCGGCAA it is -0.0858 E-score.
With AGTGACAT, the binding signal stood at 0.101 E-score.
The value for AACAAACA was 0.0686 E-score.
In the case of AATATTGA, the binding signal amounted to 0.287 E-score.
Consider CCTCGGTA, for which the binding signal is 0.0273 E-score.
Take CGTTCTGA: the binding signal stood at -0.0208 E-score.
Turning to AAAGACAA, the binding signal is 0.02 E-score.
Take TCTACTCA: the binding signal was 0.206 E-score.
With ATATATTG, the binding signal came out at 0.372 E-score.
Turning to ATACAATA, the binding signal is 0.359 E-score.
In the case of AACAAATA, the binding signal is 0.295 E-score.
The value for GTAGTACA was 0.236 E-score.
Regarding AACTATTA, the binding signal was 0.431 E-score.
Regarding CATTAGCA, the binding signal amounted to -0.0362 E-score.
The figure for ACTGGCGG is -0.0567 E-score.
Regarding ATTGAAGA, the binding signal was 0.204 E-score.
On to AAGTATAT, for which the binding signal was determined as 0.348 E-score.
As to CCTTACCG, the binding signal is 0.0725 E-score.
For TAAGCTGA, the binding signal was found to be -0.0981 E-score.
Regarding CTACATGA, the binding signal amounted to 0.347 E-score.
As for GAAGAAGA, the binding signal was determined as -0.113 E-score.
Consider CTATAAGC, for which the binding signal came to 0.113 E-score.
Consider AAGTCGAT, for which the binding signal is 0.0686 E-score.
The figure for CGGCGGCA is -0.198 E-score; for CAACTAGC it is 0.203 E-score.
With AGATTAAC, the binding signal came out at 0.181 E-score.
Turning to GGTAATCA, the binding signal amounted to 0.0323 E-score.
As to TCTATCAA, the binding signal is 0.212 E-score.
For the sequence ACGGACAC, the binding signal amounted to -0.126 E-score.
With CAATATCA, the binding signal was 0.183 E-score.
As to CTAATTAC, the binding signal was 0.329 E-score.
The value for CGTAATAG was 0.318 E-score; that for GGTAATAA was 0.313 E-score.
With CCTAGTAA, the binding signal was 0.256 E-score.
In the case of CTAGTATC, the binding signal was 0.241 E-score.
For GTGTATAA, the binding signal is 0.246 E-score.
The figure for GGATATAC is 0.317 E-score; for AACTTCAC it is -0.0432 E-score; for AGTAATTG it is 0.29 E-score.
The value for ATTTACAA was 0.368 E-score; that for CTCCATAC was 0.166 E-score.
Take GATGAACC: the binding signal is -0.136 E-score.
For the sequence GTAAATAA, the binding signal came to 0.234 E-score.
Consider AACTATAG, for which the binding signal was 0.331 E-score.
As for GCTAGAAA, the binding signal came to 0.37 E-score.
As for CAACTAGA, the binding signal stood at 0.247 E-score.
